According to the supplement of paper PMC10849652:
The full data set covers some 7,900 targets. This sample favours those with a hit. About 0.6% of all pairs of compound and target were hits.

Legend:
Assay in all cases: log2 fold change, soluble protein after heating vs DMSO (PISA); higher = thermal stabilisation; K562 cells, 10 uM, 30 min; active = over 0.2 and 3.5 SD of the protein, either way, in both replicates (recomputed)
[1] = compound: CC[C@@H]1C(=O)N(C)c2cnc(Nc3ccc(C(=O)NC4CCN(C)CC4)cc3OC)nc2N1C1CCCC1
How it was run: (§1)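 K562 cells at 2×10^6 cells/mL were given 10 μM compound for 30 min. Aliquots then went through 3 min of heating across 48°C-58°C, were pooled, and were extracted in PBS with 0.5% NP-40 at 4°C, and the supernatant after 21,000xg for 90 min was quantified by TMTpro 16plex LC-MS/MS with channel sums equalised. Thermal stability relative to control samples, from duplicates, is given as log2 fold change.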

volasertib = compound: CC[C@@H]1C(=O)N(C)c2cnc(Nc3ccc(C(=O)N[C@H]4CC[C@H](N5CCN(CC6CC6)CC5)CC4)cc3OC)nc2N1C(C)C [volasertib]
How it was run: as §1

[2] = compound: CC[C@H](C)N1C=C(C2=C(C=C(C=C21)C3=CN=C(C=C3)N4CCNCC4)C(=O)NCC5=C(C=C(NC5=O)C)C)C
How it was run: as §1

[3] = compound: CCn1c(C(=O)N(C2CC2)C2CC2)cc2c3c(ncn3C)c(Nc3cc(C)n(C)n3)nc21
How it was run: as §1

[4] = compound: CCn1cc(-c2ccnc3[nH]c(-c4cccc(CN(C)C)c4)cc23)c(-c2ccc(NC(=O)N(C)C)cc2)n1
How it was run: as §1

[5] = compound: CN(C)CC(=O)Nc1ccc2[nH]c(=O)c3ccccc3c2c1
How it was run: as §1

rosiglitazone = compound: CN(CCOC1=CC=C(C=C1)C[C@H]2C(=O)NC(=O)S2)C3=CC=CC=N3 (racemic) [rosiglitazone]
How it was run: as §1

[6] = compound: CN1C2=C(C3=C1C(=O)N(N=C3)CC4=CC(=CC=C4)N)SC(=C2)S(=O)C
How it was run: as §1

[7] = compound: CN1CCC(CNc2ccc3ncc(-c4cccc(OC(F)(F)F)c4)n3n2)CC1
How it was run: as §1

saracatinib = compound: CN1CCN(CCOc2cc(OC3CCOCC3)c3c(Nc4c(Cl)ccc5c4OCO5)ncnc3c2)CC1 [saracatinib]
How it was run: as §1

Tubastatin A = compound: CN1CCc2c(c3ccccc3n2Cc2ccc(C(=O)NO)cc2)C1 [Tubastatin A]
How it was run: as §1

[8] = compound: CNC(=O)C1=CC=CC=C1NC2=NC(=NC=C2Cl)NC3=C(C=C(C=C3)N4CCOCC4)OC
How it was run: as §1

defactinib = compound: CNC(=O)c1ccc(Nc2ncc(C(F)(F)F)c(NCc3nccnc3N(C)S(C)(=O)=O)n2)cc1 [defactinib]
How it was run: as §1

rucaparib = compound: CNCc1ccc(-c2[nH]c3cc(F)cc4c3c2CCNC4=O)cc1 [rucaparib]
How it was run: as §1

[9] = compound: CNc1nc(-c2ccc3c(N)n[nH]c3c2)cc(N2C[C@@H](C(=O)NC3CCCCC3)CC[C@H]2C)n1
How it was run: as §1

encorafenib = compound: COC(=O)N[C@@H](C)CNc1nccc(-c2cn(C(C)C)nc2-c2cc(Cl)cc(NS(C)(=O)=O)c2F)n1 [encorafenib]
How it was run: as §1

[10] = compound: COC(=O)[C@H](CCSC)NC(=O)C1=C(C=C(C=C1)NC[C@H](CS)N)C2=CC=CC=C2
How it was run: as §1

epoxomicin = compound: CC[C@H](C)[C@@H](C(=O)N[C@@H]([C@@H](C)O)C(=O)N[C@@H](CC(C)C)C(=O)[C@]1(CO1)C)NC(=O)[C@H]([C@@H](C)CC)N(C)C(=O)C [epoxomicin]
How it was run: as §1

sotrastaurin = compound: CN1CCN(c2nc(C3=C(c4c[nH]c5ccccc45)C(=O)NC3=O)c3ccccc3n2)CC1 [sotrastaurin]
How it was run: as §1

alvocidib = compound: CN1CC[C@H](c2c(O)cc(O)c3c(=O)cc(-c4ccccc4Cl)oc23)[C@H](O)C1 [alvocidib]
How it was run: as §1

Measured: log2 fold change

CYP24A1 (UniProt Q07973)
inactive: [1] 0.252 | volasertib 0.379 | [2] -0.209 | [3] -0.126 | [4] 0.065 | [5] -0.175 | rosiglitazone -0.205 | [6] 0.288 | [7] 0.198 | saracatinib -0.144 | Tubastatin A 0.365 | [8] -0.075 | defactinib 0.394 | rucaparib 0.115 | [9] 0.078 | encorafenib 0.075 | [10] 0.016

DYNC1I2 isoform 2 (UniProt Q13409)
Chain of UniProt Q13409 (Q13409 whole entry, looked up): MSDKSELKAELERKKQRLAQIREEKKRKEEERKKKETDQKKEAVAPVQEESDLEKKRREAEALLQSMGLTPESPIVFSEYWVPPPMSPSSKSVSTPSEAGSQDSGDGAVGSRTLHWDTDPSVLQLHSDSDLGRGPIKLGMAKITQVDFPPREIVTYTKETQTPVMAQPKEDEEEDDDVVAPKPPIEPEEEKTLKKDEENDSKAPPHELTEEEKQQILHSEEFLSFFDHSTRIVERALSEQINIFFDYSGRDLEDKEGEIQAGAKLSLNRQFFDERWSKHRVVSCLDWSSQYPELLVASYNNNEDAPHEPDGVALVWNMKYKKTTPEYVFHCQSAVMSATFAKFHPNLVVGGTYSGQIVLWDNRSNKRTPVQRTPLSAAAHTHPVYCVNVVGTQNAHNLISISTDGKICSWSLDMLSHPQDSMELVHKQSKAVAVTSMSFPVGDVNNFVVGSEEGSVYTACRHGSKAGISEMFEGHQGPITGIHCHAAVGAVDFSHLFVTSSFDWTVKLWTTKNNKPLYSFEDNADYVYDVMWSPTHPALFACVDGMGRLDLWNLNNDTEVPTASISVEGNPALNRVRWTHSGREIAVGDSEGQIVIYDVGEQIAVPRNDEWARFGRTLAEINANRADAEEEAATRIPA
inactive: [1] 0.012 | volasertib 0.045 | epoxomicin -0.06 | [3] 0.086 | rosiglitazone -0.022 | sotrastaurin 0.062 | alvocidib 0 | Tubastatin A -0.028 | [8] -0.021 | rucaparib -0.034 | encorafenib -0.108

CWF19L2 (UniProt Q2TBE0)
inactive: [1] -0.051 | volasertib -0.107 | [3] -0.131 | [4] 0.094 | [6] 0.231 | [7] 0.21 | saracatinib -0.089 | sotrastaurin -0.15 | alvocidib 0.081 | Tubastatin A -0.079 | [8] -0.034 | rucaparib 0.102 | [9] -0.014 | encorafenib -0.002

EZH2 isoform 2 (UniProt Q15910)
inactive: volasertib -0.259 | epoxomicin 0.131 | [3] -0.173 | [5] 0.022 | rosiglitazone 0.243 | [6] 0.155 | saracatinib -0.043 | sotrastaurin 0.001 | alvocidib -0.18 | Tubastatin A 0.119 | [8] 0.011 | defactinib -0.207 | [9] 0.217 | [10] -0.302

DNM2 isoform 4 (UniProt P50570)
Chain of UniProt P50570 (P50570 whole entry, looked up): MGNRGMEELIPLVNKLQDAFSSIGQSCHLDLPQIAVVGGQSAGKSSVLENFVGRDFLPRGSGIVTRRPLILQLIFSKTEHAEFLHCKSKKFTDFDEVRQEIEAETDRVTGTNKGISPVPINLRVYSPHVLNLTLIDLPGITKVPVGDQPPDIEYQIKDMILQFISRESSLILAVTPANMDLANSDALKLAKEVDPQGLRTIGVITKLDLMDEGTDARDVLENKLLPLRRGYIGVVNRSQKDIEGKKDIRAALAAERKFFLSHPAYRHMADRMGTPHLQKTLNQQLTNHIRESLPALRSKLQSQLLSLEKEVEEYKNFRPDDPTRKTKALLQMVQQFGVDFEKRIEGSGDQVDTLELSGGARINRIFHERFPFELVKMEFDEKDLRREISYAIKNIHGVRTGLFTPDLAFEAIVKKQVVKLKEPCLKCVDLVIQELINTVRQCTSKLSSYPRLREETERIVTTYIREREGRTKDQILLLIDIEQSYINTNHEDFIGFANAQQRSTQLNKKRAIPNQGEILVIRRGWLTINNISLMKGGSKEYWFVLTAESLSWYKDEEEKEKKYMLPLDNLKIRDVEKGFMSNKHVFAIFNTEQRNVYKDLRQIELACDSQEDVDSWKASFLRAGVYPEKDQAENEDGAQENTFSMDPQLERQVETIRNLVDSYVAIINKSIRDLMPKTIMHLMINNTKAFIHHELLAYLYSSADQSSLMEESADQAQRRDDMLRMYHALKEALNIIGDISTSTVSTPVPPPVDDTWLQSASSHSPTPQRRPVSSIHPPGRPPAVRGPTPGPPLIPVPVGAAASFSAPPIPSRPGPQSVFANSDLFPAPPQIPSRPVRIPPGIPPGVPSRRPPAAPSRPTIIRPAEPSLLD
inactive: [1] 0.026 | [2] -0.125 | epoxomicin 0.241 | [3] 0.017 | [4] -0.01 | rosiglitazone 0.038 | [6] 0.027 | [7] -0.252 | saracatinib -0.126 | sotrastaurin -0.024 | alvocidib -0.072 | [8] -0.088 | rucaparib -0.268 | [9] -0.235 | encorafenib 0.107

DCAF12 (UniProt Q5T6F0)
inactive: [1] -0.132 | [4] -0.141 | [7] 0.197 | sotrastaurin 0.058 | rucaparib 0.199 | encorafenib 0.112

DHRS13 (UniProt Q6UX07)
Chain of UniProt Q6UX07 (Q6UX07 whole entry, looked up): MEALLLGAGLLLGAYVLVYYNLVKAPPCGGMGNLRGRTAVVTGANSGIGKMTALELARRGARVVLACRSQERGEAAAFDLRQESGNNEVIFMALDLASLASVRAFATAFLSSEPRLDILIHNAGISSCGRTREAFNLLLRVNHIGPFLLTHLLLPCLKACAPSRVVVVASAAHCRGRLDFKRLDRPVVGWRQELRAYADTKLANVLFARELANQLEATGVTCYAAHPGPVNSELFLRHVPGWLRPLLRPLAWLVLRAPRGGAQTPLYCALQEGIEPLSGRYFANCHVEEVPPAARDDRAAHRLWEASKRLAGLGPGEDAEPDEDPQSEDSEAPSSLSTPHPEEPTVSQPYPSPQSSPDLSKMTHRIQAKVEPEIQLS
inactive: [1] 0.157 | [2] 0.139 | [3] -0.135 | [4] -0.077 | [5] 0.225 | [6] 0.143 | [7] 0.098 | saracatinib -0.03 | sotrastaurin -0.17 | alvocidib -0.139 | Tubastatin A 0.105 | [8] 0.024 | defactinib -0.032 | rucaparib 0.188 | [9] 0.174 | encorafenib 0.021 | [10] -0.114

DDB1 isoform 2 (UniProt Q16531)
Chain of UniProt Q16531 (Q16531 whole entry, looked up): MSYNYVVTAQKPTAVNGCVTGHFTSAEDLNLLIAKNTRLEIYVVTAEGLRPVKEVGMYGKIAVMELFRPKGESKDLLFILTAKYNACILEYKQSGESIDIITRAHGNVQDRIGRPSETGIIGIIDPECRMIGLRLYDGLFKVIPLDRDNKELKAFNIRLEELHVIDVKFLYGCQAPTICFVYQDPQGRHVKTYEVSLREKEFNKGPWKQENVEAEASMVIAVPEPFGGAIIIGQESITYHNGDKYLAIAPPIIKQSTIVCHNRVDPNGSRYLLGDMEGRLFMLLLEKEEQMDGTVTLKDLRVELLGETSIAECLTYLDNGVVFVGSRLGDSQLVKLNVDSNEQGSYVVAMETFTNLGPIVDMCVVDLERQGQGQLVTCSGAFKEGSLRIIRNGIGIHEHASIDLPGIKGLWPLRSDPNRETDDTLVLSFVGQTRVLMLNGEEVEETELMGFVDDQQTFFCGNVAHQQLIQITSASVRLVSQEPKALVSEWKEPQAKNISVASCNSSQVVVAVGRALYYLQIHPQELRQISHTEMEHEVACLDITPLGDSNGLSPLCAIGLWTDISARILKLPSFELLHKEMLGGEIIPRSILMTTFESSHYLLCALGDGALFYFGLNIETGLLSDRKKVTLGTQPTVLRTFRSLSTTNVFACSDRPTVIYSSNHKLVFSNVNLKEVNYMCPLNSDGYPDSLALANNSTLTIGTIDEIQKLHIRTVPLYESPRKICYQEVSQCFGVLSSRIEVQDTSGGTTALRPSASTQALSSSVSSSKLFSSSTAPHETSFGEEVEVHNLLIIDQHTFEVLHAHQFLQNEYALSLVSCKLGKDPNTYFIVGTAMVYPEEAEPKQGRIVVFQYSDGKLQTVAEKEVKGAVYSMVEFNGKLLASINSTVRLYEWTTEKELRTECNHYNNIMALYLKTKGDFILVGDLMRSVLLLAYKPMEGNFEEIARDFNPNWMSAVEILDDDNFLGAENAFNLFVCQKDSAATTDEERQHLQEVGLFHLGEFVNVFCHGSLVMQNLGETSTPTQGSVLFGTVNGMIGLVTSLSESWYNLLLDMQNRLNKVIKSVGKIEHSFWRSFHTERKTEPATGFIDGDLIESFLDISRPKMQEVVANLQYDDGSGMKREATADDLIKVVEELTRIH
inactive: [1] 0.141 | epoxomicin -0.287 | [4] 0.235 | rosiglitazone 0.301 | [7] -0.041 | sotrastaurin 0.053 | rucaparib -0.067 | encorafenib -0.041

EID1 (UniProt Q9Y6B2)
Chain of UniProt Q9Y6B2 (Q9Y6B2 whole entry, looked up): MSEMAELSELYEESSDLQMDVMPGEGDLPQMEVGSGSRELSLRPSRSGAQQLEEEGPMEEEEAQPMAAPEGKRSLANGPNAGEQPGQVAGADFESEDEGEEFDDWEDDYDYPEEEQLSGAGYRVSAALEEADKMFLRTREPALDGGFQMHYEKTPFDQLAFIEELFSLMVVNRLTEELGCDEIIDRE
active: epoxomicin 0.83
inactive: volasertib 0.053 | [2] 0.172 | [3] 0.05 | [4] -0.104 | [7] -0.317 | sotrastaurin -0.049 | Tubastatin A 0.599 | [8] -0.111

DDX46, A0A0C4DG89
inactive: [2] -0.074 | epoxomicin 0.155

EPHB4 (UniProt P54760)
inactive: volasertib -0.302 | sotrastaurin -0.057

EGR1 (UniProt P18146)
inactive: volasertib 0.085 | [2] 0.158 | epoxomicin 0.489 | [3] 0.113 | [4] 0.228 | [5] -0.241 | rosiglitazone 0.08 | [7] -0.56 | sotrastaurin -0.481 | alvocidib -0.604 | Tubastatin A 0.129 | [8] -0.147 | [10] 0.041
active: defactinib -0.841

DHPS (UniProt M0R1T2)
inactive: rosiglitazone -0.057 | sotrastaurin -0.06

EIF4G1 (UniProt Q04637)
inactive: [4] 0.062 | [5] 0 | [6] 0.224 | saracatinib -0.112 | alvocidib 0.047 | Tubastatin A 0.006 | defactinib -0.08 | [9] -0.017 | [10] 0.014
active: [7] -0.552

ELMO1 (UniProt Q92556)
Chain of UniProt Q92556 (Q92556 whole entry, looked up): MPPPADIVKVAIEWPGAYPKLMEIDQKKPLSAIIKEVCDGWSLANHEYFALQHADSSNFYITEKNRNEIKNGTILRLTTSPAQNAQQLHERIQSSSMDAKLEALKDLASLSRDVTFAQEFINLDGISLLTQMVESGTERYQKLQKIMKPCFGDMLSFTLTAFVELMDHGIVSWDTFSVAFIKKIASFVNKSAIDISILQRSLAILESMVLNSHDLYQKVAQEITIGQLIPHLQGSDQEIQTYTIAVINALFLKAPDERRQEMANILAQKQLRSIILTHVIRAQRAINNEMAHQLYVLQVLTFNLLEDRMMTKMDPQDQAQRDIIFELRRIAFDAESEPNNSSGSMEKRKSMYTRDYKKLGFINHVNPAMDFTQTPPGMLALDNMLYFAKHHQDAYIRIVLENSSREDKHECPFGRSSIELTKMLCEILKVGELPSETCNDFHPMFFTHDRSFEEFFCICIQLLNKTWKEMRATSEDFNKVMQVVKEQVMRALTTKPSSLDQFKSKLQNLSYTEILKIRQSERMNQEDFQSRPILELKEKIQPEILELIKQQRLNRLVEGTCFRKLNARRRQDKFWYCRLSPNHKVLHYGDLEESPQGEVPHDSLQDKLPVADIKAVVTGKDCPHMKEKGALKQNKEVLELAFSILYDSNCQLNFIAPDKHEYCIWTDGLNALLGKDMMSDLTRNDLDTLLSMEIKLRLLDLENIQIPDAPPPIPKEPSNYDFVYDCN
inactive: [2] -0.089 | epoxomicin -0.109 | [3] 0.046 | [5] 0.031 | rosiglitazone 0.076 | [6] -0.078 | saracatinib 0.051 | sotrastaurin 0.046 | [8] -0.074 | defactinib -0.045 | [9] 0.041 | [10] -0.222

EPHX2 (UniProt E5RI53)
inactive: epoxomicin -0.199 | rosiglitazone -0.248

DENND1A isoform 6 (UniProt Q8TEH3)
inactive: [5] 0.112 | rosiglitazone -0.041 | Tubastatin A -0.018 | defactinib -0.081 | [10] -0.024
active: volasertib -0.856

DNAJB1 (UniProt M0R128)
inactive: [5] -0.038 | rosiglitazone 0.223 | alvocidib 0.082 | Tubastatin A -0.058 | defactinib -0.073 | [10] 0.18

EDEM2 (UniProt Q9BV94)
Chain of UniProt Q9BV94 (Q9BV94 whole entry, looked up): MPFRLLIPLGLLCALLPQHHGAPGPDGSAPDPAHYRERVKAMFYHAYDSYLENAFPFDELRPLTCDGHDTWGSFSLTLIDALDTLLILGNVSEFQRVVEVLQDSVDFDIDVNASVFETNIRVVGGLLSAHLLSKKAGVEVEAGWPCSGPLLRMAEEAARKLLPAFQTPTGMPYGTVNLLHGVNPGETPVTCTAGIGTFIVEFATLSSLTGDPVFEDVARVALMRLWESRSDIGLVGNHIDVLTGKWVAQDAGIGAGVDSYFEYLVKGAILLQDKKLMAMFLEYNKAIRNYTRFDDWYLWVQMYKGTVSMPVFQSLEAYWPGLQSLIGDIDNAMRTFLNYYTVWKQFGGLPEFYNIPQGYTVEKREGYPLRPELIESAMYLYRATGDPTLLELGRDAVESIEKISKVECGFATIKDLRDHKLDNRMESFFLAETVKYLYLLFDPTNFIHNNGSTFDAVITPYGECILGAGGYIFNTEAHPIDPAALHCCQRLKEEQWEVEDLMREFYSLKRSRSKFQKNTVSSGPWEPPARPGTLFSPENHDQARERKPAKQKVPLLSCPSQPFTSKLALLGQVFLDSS
inactive: volasertib -0.159 | [2] -0.035 | epoxomicin -0.006 | [3] 0.033 | [4] -0.087 | [5] -0.001 | rosiglitazone -0.077 | [6] -0.003 | [7] 0.161 | saracatinib -0.23 | sotrastaurin -0.05 | alvocidib -0.028 | Tubastatin A 0.022 | [8] -0.016 | defactinib 0.036 | [9] 0.079 | [10] 0.105

DCAF4 (UniProt Q8WV16)
Chain of UniProt Q8WV16 (Q8WV16 whole entry, looked up): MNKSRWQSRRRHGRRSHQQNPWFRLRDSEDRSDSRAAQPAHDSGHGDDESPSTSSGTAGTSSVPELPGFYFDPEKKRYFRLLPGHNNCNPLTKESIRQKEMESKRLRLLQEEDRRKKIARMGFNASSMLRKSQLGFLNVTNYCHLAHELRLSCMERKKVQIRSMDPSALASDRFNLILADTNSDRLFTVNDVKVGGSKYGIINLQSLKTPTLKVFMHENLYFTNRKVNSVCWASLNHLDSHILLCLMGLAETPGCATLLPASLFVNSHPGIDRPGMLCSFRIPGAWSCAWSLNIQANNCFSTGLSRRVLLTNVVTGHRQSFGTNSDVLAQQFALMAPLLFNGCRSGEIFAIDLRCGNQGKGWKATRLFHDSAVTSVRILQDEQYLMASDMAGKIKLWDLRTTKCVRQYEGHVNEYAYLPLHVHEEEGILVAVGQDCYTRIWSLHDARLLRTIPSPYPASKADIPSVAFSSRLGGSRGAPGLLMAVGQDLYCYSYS
inactive: [1] 0.03 | [2] -0.075 | epoxomicin 0.041 | [4] 0.147 | [6] 0.128 | [7] -0.086 | saracatinib -0.097 | sotrastaurin 0.027 | rucaparib -0.346 | [9] 0.193 | encorafenib 0.103

FAM135A (UniProt Q9P2D6)
inactive: [2] -0.068 | epoxomicin -0.088 | [3] 0.009 | [5] 0.079 | sotrastaurin -0.192 | [8] 0.004 | defactinib -0.131 | [10] 0.003

DCP2 (UniProt Q8IU60)
inactive: volasertib -0.153 | epoxomicin -0.04 | [5] -0.069 | [6] 0.319 | saracatinib -0.053 | sotrastaurin -0.267 | alvocidib -0.047 | Tubastatin A 0.013 | defactinib 0.098 | [9] -0.153 | [10] 0.081

FAM160A2 isoform 2 (UniProt Q8N612)
inactive: [1] -0.074 | [2] -0.048 | epoxomicin -0.177 | [4] 0.06 | [5] 0.052 | rosiglitazone -0.046 | [6] 0.287 | [7] -0.258 | saracatinib -0.066 | alvocidib -0.016 | Tubastatin A -0.17 | defactinib -0.002 | rucaparib -0.085 | [9] -0.064 | encorafenib -0.168 | [10] 0.128
